Laboratory results as given in PubChem BioAssay AID485349 (National Center for Advancing Translational Sciences (NCATS), 2010).
In all, about 320,000 compounds went through this assay and about 620 (0.19%) were called active. A call without a number means that no potency is given here. This is one part of a sample in which actives are shown more often than they occur. The call rests on the fitted dose curve; in most records, active means well fitted activation curve with a large enough effect; inconclusive means small, poorly fitted or top-dose-only effect; inactive means no such curve, though single readings can be large or run the other way.

Assay: qHTS Assay for Identifying a Potential Treatment of Ataxia-Telangiectasia; further: nearly all actives have a fitted effect of over 45% in size
Conditions: F2112 A-T fibroblasts, KAP-1 phosphorylation AlphaLISA, neocarzinostatin DNA damage 30 min before lysis; series mostly up to 57.5 µM
Summary of the method: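 hTERT-immortalized A-T patient fibroblasts (F2112), 500 cells/well in OPTI-MEM, 1% FBS, got compounds for 60 min, then NCS for 30 min at 37C. Lysates were then assayed for phospho-KAP-1 by AlphaLISA (anti-pKAP1 donor, anti-KAP1 acceptor beads), 6 hr at 25C.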
Potency means the concentration at half of the fitted maximal effect.

Structure (SMILES)	Potency	activation
O=C(COC(=O)/C=C/c1ccc2c(c1)OCO2)NC1CCS(=O)(=O)C1 (configuration not stated)	3.16 µM (active)	
C[C@@H]1CN([C@@H](C)CO)C(=O)c2cc(NC(=O)C3CC3)ccc2O[C@H]1CN(C)C	inactive	
C/C=C(/C)C(=O)Nc1cccc(C2=NOC3(C2)C[C@@H](C(N)=O)N(C(=O)C2(C)CC2)C3)c1 (some centres not stated)	inactive	
Cc1cc(C(C)(C)C)n2nc(C)c(-c3ccccc3)c2n1	inactive	
O=C(COC(=O)Cc1ccccc1F)NCCc1ccccc1	inactive	
CCN(C(=O)COC(=O)c1c(C)nn(-c2ccccc2)c1Cl)c1c(N)n(Cc2ccccc2)c(=O)[nH]c1=O	inactive	
CSc1nnc(C2CCCN(CC(=O)Nc3ccccc3N3CCOCC3)C2)n1C(C)C (configuration not stated)	inactive	
COc1ccc(C2CC(c3cccs3)=NN2c2ccc(F)cc2)cc1OC (configuration not stated)	25.1 µM (active)	
CCOC(=O)C1=CN(Cc2ccc(Br)cc2)S(=O)(=O)NC1C (configuration not stated)	inactive	
CCN(CC)C(=O)[C@H]1C[C@H](CC(=O)NCC23CC4CC(CC(C4)C2)C3)C(=O)N2CCc3c([nH]c4cc(CCC(=O)N(C)C)ccc34)[C@]12C		5.14% [at 11.5 µM] (inactive)
COc1ccc(C(C)NC(=S)NC2CCCCC2)cc1OC (configuration not stated)	inactive	
Fc1ccc(CNCc2ccc(Br)cc2)cc1	inactive	
O=C(NCc1cccs1)C1CCN(S(=O)(=O)c2ccc(Cl)cc2)CC1	inactive	
COCCn1c(C)cc(C(=O)COC(=O)/C=C/c2cccc(OC)c2)c1C	inactive	
CS/C(=C\[N+](=O)[O-])Nc1ccc(C)cc1	inactive	
Cc1ccc(S(=O)(=O)N2CCN(C)CC2)cc1C(=O)NC1CCCCC1	inactive	
COc1ccnc2c1c(=O)n(Cc1cccc(F)c1)c(=O)n2C	inactive	
CC(C)(C)c1cc2cccnc2n1Cc1ccccc1	20 µM (active)	
COC(=O)c1ccc(C2C(Oc3ccccc3C)C(=O)N2CCc2ccc(OC)c(OC)c2)cc1 (configuration not stated)	inactive	
Cc1cccc(CN2CCN(Cc3cnn(-c4ccccc4F)c3)CC2CCO)n1 (configuration not stated)	inactive	
CCCCNC(=O)C(C)N(CCN(C)C)C(=O)CCCCCN1C(=O)NC(c2ccc(Cl)cc2)C(C(=O)OCc2ccccc2)=C1C (configuration not stated)	inactive	
COc1ccc2[nH]c3c(c2c1)CCN1C(=O)C(CC(=O)NCCc2ccccn2)C[C@H](C(=O)N2CCOCC2)[C@@]31C (some centres not stated)	inactive	
O=C(Nc1ccccc1)N1CCC(C(=O)N2CCN(Cc3ccccc3)CC2)CC1	inactive	
CN(C)CCCNC(=O)c1cc(C(=O)Cc2ccc(Cl)cc2)c[nH]1	inactive	
O=S(=O)(NC1CCN(S(=O)(=O)c2ccc3c(c2)OCCO3)CC1)c1c(F)cccc1F	inactive	
CNC(=S)N1N=C(c2ccccc2)CC1c1ccc(Br)cc1 (configuration not stated)	inactive	

Structure (SMILES)	Potency	activation
CC[C@]12c3[nH]c4ccc(Cl)cc4c3CCN1C(=O)[C@@H](CC(=O)NCCN1CCOCC1)C[C@@H]2C(=O)N1CCN(C(=O)C2CC2)CC1	inactive	
Nc1cc(N)nc(SCc2cccc(F)c2)n1	inactive	
Cc1cccc(-n2c(SCC(=O)Nc3cccc(S(=O)(=O)NC4=NCCCCC4)c3)nc3ccccc3c2=O)c1C	inactive	
CCOC(=O)C1=C(C)N(C[C@@H]2CC[C@@H](Cc3ccc(-c4ccccc4)cc3)O2)C(=O)NC1c1ccc([N+](=O)[O-])cc1 (some centres not stated)	inactive	
O=C(OCCN=C1NS(=O)(=O)c2ccccc21)c1cccc([N+](=O)[O-])c1	inactive	
CC(C)Sc1ncnc2c1cnn2-c1ccccc1	39.8 µM (active)	
COc1ccc(C2CC(c3cccs3)=NN2c2ccccc2)cc1 (configuration not stated)	28.2 µM (active)	
CC(C)(C)[Si](OCC[C@@H]1C[C@@]1(C)[C@@H](NP(=O)(c1ccccc1)c1ccccc1)c1ccccc1)(c1ccccc1)c1ccccc1	inactive	
COc1ccc(OCc2nnc3n2N=C(c2ccccc2)C(CC(=O)O)S3)cc1 (configuration not stated)	inactive	
O=P(O)(CN1CCCCC1)CN1CCCCC1	inactive	
O=C(NCc1ccco1)/C(=C/c1ccco1)NC(=O)c1ccccc1	inactive	
O=S(=O)(NCCc1csc(-c2ccccc2)n1)c1cccnc1	inactive	
COc1ccc(-c2nc(CCNC(=O)c3ccc(Br)o3)cs2)cc1	inactive	
CCCCn1nnnc1NCc1cc(OC)c(OC)c(OC)c1	inactive	
O=C(O)c1[nH]c2ccccc2c1C(c1cccc(O)c1)c1c(C(=O)O)[nH]c2ccccc12	inactive	
O=C(c1ccccc1)N1N=C(c2ccccc2O)CC1c1ccc(Br)cc1 (configuration not stated)	17.8 µM (active)	
CCCS(=O)(=O)Nc1ccc(-c2cn3c(n2)SCC3)cc1	inactive	
CCOc1ccc(N(CC(=O)Nc2ccccc2F)S(=O)(=O)c2c(C)[nH]c(=O)[nH]c2=O)cc1	inactive	
O=C(Nc1ccccc1C(=O)N1CCCCC1)c1ccco1	inactive	
CC1CCCN(C(=O)c2ccc3c(c2)C(=O)N(CCC2=CCCCC2)C3=O)C1 (configuration not stated)	inactive	
CCOC(=O)N1CCC(Nc2c(NCCCN3CCN(CC)CC3)c(=O)c2=O)CC1	inactive	
O=C(Nc1ccccc1N1CCN(C(=O)c2ccccc2)CC1)c1ccco1	inactive	
O=C1CCCN1C(=O)COc1ccc([N+](=O)[O-])cc1	inactive	
Cc1ccc(C(=O)N/C(=C\c2ccco2)C(=O)NC2CCS(=O)(=O)C2)cc1 (configuration not stated)	10 µM (active)	
Cc1ccc(CNC(=O)Cc2cn(C)c3ccccc23)cc1	inactive	
O=C(NCC1CCCO1)c1ccc(S(=O)(=O)Nc2ccc(F)cc2)cc1 (configuration not stated)	inactive	

Structure (SMILES)	Potency	activation
Cc1c(N=Nc2ccc(N(C)C)cc2)c(=O)n(-c2ccccc2)n1C	inactive	
N=c1ccn(CC(=O)NC(N)=O)c2ccccc12	inactive	
CS(=O)(=O)c1ccc(Cl)c(NC(=O)COC(=O)c2cccc(S(=O)(=O)N3CCCC3)c2)c1	inactive	
COc1ccc(NC(=S)NCCN2CCC(C)CC2)cc1	inactive	
O=c1o[nH]c(-c2ccccc2)c1N=Nc1c(F)cccc1Cl	inactive	
C#CCOCCOCCOCCNc1nc(N2CCN(C(=O)[C@H](CO)n3cc([C@@H](N)C(C)C)nn3)CC2)nc(N2CCN(C(=O)[C@H](CCC(=O)O)n3cc([C@@H](N)[C@H](C)CC)nn3)CC2)n1	inactive	
CN1C(=O)c2cccc3c(N)ccc(c23)C1=O	17.8 µM (active)	
CCCCCCCCCCCCN1C(=O)CSC1c1cccnc1 (configuration not stated)	inactive	
COc1ccc(N(CC(=O)Nc2ccc(C)cc2C)S(=O)(=O)c2ccccc2[N+](=O)[O-])c(OC)c1		2.47% [at 11.5 µM] (inactive)
O=C(CNCc1cccs1)Nc1cc(S(=O)(=O)N2CCCC2)ccc1Cl	3.16 µM (active)	
COc1ccc(NC(=S)NCC2CCN(c3ccc(OC)cc3)C2)cc1 (configuration not stated)	inactive	
CC(C)Cc1ccc(S(=O)(=O)N2CCN(C(=O)c3ccco3)CC2)cc1	inactive	
CCOC(=O)N1CCC(Nc2c(NCCN3CCN(c4cccc(Cl)c4)CC3)c(=O)c2=O)CC1	inactive	
O=C(COC(=O)Cn1cnc2ccccc2c1=O)NCc1ccccc1Cl	inactive	
CC(=O)Oc1ccccc1C1=NN(C(C)=O)C(c2ccccc2)C1 (configuration not stated)	inactive	
CC(=O)C1=C(O)C(=O)N(c2ccc(S(N)(=O)=O)cc2)C1c1ccccc1F (configuration not stated)	inactive	
CC(=O)c1nc2ccccc2n1Cc1ccccc1	inactive	
Cn1c2cc(B(O)O)sc2c2cnn(Cc3ccccc3F)c(=O)c21	inactive	
COc1ccc(NC(=O)Cn2cc(C(=O)c3ccncc3)c(=O)c3cc(C)ccc32)cc1Cl	28.2 µM (active)	
CCN(CC)P(=O)(Nc1ccc(SC(F)F)cc1)c1ccc(N(C)C)cc1NC(=O)c1ccco1 (configuration not stated)	inactive	
CC/C=C/C(=O)N1CC2(CC(c3cccc(NC(=O)CC)c3)=NO2)C[C@H]1C(N)=O (some centres not stated)	inactive	
O=C(NCC1CCCO1)/C(=C\c1ccco1)NC(=O)c1ccccc1 (configuration not stated)	inactive	
C#CCOCCOCCOCCNc1nc(N2CCN(C(=O)[C@H](CCC(=O)O)n3cc(C(N)CO)nn3)CC2)nc(N2CCN(C(=O)[C@H](CCCCN)n3cc(C(N)[C@H](C)CC)nn3)CC2)n1 (some centres not stated)	inactive	
CC1CC(C)(C)n2c(O)c(N=NC(N)=S)c3cccc1c32 (configuration not stated)	12.6 µM (active)	
O=C(NCCC(=O)N1O[C@@H]2C=C[C@H]1C2)OCC1c2ccccc2-c2ccccc21		-1.69% [at 11.5 µM] (inactive)
